Drawing on PubChem BioAssay (EPA / NIEHS), this text covers outcome for 15 molecules.

Records with an inconclusive call do not appear. Active and inactive are the calls of the source. The calls were made as follows: active = hit-call score of the fitted dose curve at least 0.9, where 1 is the maximum; inconclusive = response in the unintended direction; inactive = score below 0.9.

Read-out in the test: HMG-CoA synthase (HMGCS2), HMGCS2 (gene 3158)
Nature of the test: CLD_HMGCS2_24hr: CellzDirect (CLD) Gene Expression Assay for HMG-CoA synthase (HMGCS2) at 24 hours (AID 2283691). Here is the method:
CLD_24hr is a cell-based, multiplexed-readout assay that uses hepatocyte, a human liver primary cell, with measurements taken at 24 hours after chemical dosing in a 96-well plate.CLD_HMGCS2_24hr is one of 16 assay component(s) measured or calculated from the CLD_24hr assay. It is designed to make measurements of mRNA induction, a form of inducible reporter, as detected with chemiluminescence signals by Quantitative Nuclease Protection Assay (qNPA) technology.Data from the assay component CLD_HMGCS2_24hr was analyzed at the endpoint, CLD_HMGCS2_24hr, in the positive analysis fitting direction relative to DMSO as the negative control and baseline of activity. Using a type of inducible reporter, gain-of-signal activity can be used to understand changes in the reporter gene as they relate to the gene HMGCS2. Furthermore, this assay endpoint can be referred to as a primary readout. To generalize the intended target to other relatable targets, this assay endpoint is annotated to the lyase intended target family, where subfamily is HMG-CoA synthase.
Human hepatocyte cultures were treated daily for two consecutive days with fresh dosing solutions containing appropriate concentrations of the 320 ToxCast chemicals (chemical identities were blinded to CellzDirect and other ToxCast collaborators), vehicle control (0.2% DMSO), and positive control inducers as summarized in Table 1. Due to the large number of treatment groups and chemicals examined, the ToxCast chemicals were divided into two groups (spanning two independent cultures of hepatocytes from separate donor preparations (Hu778: ToxCast plates 1 and 2; Hu776: ToxCast plates 3 and 4). Each preparation of human hepatocyte cultures was treated with respective vehicle control, medium only control, set of six positive controls/reference chemicals for the five hepatic receptor pathways, and a subset of eight of the ToxCast chemicals (indoxacarb, pyrithiobac-sodium, norflurazon, cyhalofop-butyl, methomyl, thiram, acetochlor, and propiconazole). These replicate data, coupled with internal replicates designed within the blinded ToxCast chemical library, provided additional data to evaluate interindividual differences between hepatocyte preparations and their potential impact on chemical profiles.Cell morphology and integrity were evaluated using phase-contrast microscopy as an indicator of hepatocyte cell health (Tyson & Green, 1987). Cultures for each treatment group (i.e., media, vehicle [0.2% DMSO], positive control inducers [multiple concentrations], and the ToxCast chemicals [multiple concentrations]) were observed and cell morphology was assessed relative to vehicle control cultures at each harvest time point (0, 6, 24, or 48 h). […] Images were evaluated at the conclusion of the study to assess changes in cell integrity and account for the effects of chemical exposure on uncharacteristic changes in concentration-dependent gene expression profiles. The results from these determinations of apparent cytotoxicity were annotated (yes/no) alongside the corresponding qNPA data for reference.At the conclusion of each treatment period, hepatocyte cultures (96-well) were washed with 1 volume of HBSS, lysed by addition of 25 ul ArrayPlate lysis buffer (HTG, Tucson, AZ), and 70 ul/well of Denaturation Oil, denatured by incubation at 95C for 10 min, and frozen at approximately -70C until analysis by nuclease protection assay (qNPA) (Roberts et al., 2007). For qNPA analysis, cell lysates were thawed at 50C for approximately 30 min, qNPA probes were added, and samples were incubated at 95C for 10 min to begin the detection process by denaturing the target RNA, dissociating the duplexes and secondary structure hybridization. At the conclusion of the hybridization period, S1 nuclease reagent was added to each sample to digest all nonprotected nucleotides at 50C for 60-90 min. […]
Take `CS/C(C)=N/OC(=O)N(C)SN(C)C(=O)O/N=C(\C)SC`: the molecule was classed as inactive.

With `COc1nc(C)nc(NC(=O)NS(=O)(=O)c2ccccc2CCC(F)(F)F)n1`, the molecule was called inactive.

For `CCCCNC(=O)OCC#CI`, the outcome was inactive.

Regarding `CCCCOC(=O)c1ccccc1C(=O)OCCCC`, the call was inactive.

Turning to `COC(=O)C(C)Oc1ccc(Oc2ccc(Cl)cc2Cl)cc1` (stereo not given), the call was inactive.

`Cc1c(F)c(F)c(COC(=O)C2C(/C=C(\Cl)C(F)(F)F)C2(C)C)c(F)c1F` (stereo not given): the result was inactive.

As for `Oc1ccccc1-c1ccccc1`, the result was inactive.

With `O=C(O)c1nc(Cl)ccc1Cl`, the molecule was classed as inactive.

For the molecule `Cc1cc(Cl)ccc1OCC(=O)O`, the molecule was classed as inactive.

Turning to `CCON=C(CC)C1=C(O)CC(c2c(C)cc(C)cc2C)CC1=O` (stereo not given), the result was inactive.

Turning to `CC(C)C1(C)N=C(c2nc3ccccc3cc2C(=O)O)NC1=O` (stereo not given), the call was inactive.

With `CCOC(=O)CC(SP(=S)(OC)OC)C(=O)OCC` (stereo not given), the molecule was classed as inactive.

For `C=CC1(C)OC(=O)N(c2cc(Cl)cc(Cl)c2)C1=O` (stereo not given), the molecule was classed as inactive.

Turning to `COP(=S)(OC)Oc1nc(Cl)c(Cl)cc1Cl`, the molecule was called inactive.

On to `O=C(O)COc1nc(Cl)c(Cl)cc1Cl`, for which the molecule was classed as inactive.
